# The other results are listed elsewhere or left out. Values without a mark were called inactive. No rule for the calls is given here.
# Target: Tyrosine-protein phosphatase non-receptor type 22 (Homo sapiens) (UniProt Q9Y2R2)
# Test: retest of PTPN22 activators, confirmation, biochemical, DiFMUP fluorescence, single concentration (AID 1031)
# Conditions: Recombinant LYP, at 2 µM, hits give high values, zero set by plate's median compound well
# Chain of Tyrosine-protein phosphatase non-receptor type 22 (Homo sapiens) (Q9Y2R2 whole entry, looked up): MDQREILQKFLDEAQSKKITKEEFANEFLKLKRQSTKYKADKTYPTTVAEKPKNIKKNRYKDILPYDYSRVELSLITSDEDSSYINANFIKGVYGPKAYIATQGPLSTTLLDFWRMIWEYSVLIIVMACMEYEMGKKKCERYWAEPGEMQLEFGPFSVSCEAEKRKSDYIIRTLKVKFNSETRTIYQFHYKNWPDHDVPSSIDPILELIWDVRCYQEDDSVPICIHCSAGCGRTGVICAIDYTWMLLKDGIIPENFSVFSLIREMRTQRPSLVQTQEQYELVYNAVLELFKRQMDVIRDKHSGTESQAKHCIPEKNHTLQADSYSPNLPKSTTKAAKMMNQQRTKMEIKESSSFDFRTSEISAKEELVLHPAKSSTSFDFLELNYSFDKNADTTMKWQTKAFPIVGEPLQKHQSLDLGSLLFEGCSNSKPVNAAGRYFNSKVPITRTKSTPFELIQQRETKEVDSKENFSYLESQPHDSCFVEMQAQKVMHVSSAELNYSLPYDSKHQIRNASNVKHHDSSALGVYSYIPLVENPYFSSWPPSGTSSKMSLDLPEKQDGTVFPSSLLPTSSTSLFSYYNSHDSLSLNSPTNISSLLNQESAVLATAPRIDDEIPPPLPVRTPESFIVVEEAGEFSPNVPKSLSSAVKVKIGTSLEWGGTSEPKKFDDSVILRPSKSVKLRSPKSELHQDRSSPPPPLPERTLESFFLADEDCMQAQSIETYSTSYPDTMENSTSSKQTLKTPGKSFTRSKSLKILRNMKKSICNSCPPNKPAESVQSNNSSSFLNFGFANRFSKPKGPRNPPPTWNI
row,Compound,activation [%]
1,Cc1ccccc1NC(=O)c1cc(S(=O)(=O)N2CCOCC2)cs1,-3.6
2,N#CCCn1ncc2ccccc21,5.5

# — PubChem BioAssay AID1031 (Columbia University Molecular Screening Center, 2008)
